Experimental findings from ChEMBL document CHEMBL4513216, “Probing the Open Global Health Chemical Diversity Library for Multistage-Active Starting Points for Next-Generation Antimalarials” (ACS Infect Dis, 2020) are described below.

Out of some 69,000 compounds screened, about 8,600 (12%) showed an effect of 50% or more. Only a selection was taken, and strong results are over-represented in it overall.

The assay deals with Plasmodium berghei. In words: Screen against P. berghei liver stage (PbLuc), transformed with Luciferase, at 10uM. In kind it is functional, HepG2. To be noted: tested at 10 uM.
Take `CNC(=O)CN1CCC(OCc2ccc(Cl)c(Cl)c2)CC1`: the INHIBITION was determined as 65.6%.

As for `O=C(c1ccoc1)N1C[C@@H]2OCCN(c3ncccn3)[C@@H]2C1`, the INHIBITION stood at -4.32%.

On to `CNc1ncc(C(=O)N[C@H]2CN(CCCSC)C[C@@H]2C2CC2)cn1`, for which the INHIBITION is 1.71%.

Regarding `CC(=O)N1CCC(NC(=O)c2cc(Cl)ccc2-n2cnnn2)CC1`, the INHIBITION is 37.7%.

`CCN1CCN(C(=O)C2CCCc3[nH]ncc32)CC1` (stereo unspecified): the INHIBITION is -24.9%.

As to `Cc1nn(C)cc1-c1ccnc(N2CCSCC2)n1`, the INHIBITION turned out to be 47.2%.

Consider `CCN1CC(COC(=O)c2ccc(N(C)C)cc2F)CC1=O` (stereo unspecified), for which the INHIBITION worked out at -56.7%.

As to `Nc1nc2nc(C3CCCN(C(=O)c4cnccn4)C3)ccc2s1` (stereo unspecified), the INHIBITION is listed as 26.8%.

As to `CCC(c1ccc(F)cc1F)N1CCN(CCO)CC1` (stereo unspecified), the INHIBITION was 48.1%.

For the molecule `CCCN1CCC(CC(=O)N[C@H](C(=O)O)c2cccc(F)c2F)CC1`, the INHIBITION is on record as 53%.

As to `COCCNC(=O)c1ccc(C)c(-n2cccc2)c1`, the INHIBITION is -15%.

On to `Cc1cc(F)ccc1N1CCCC(NC(=O)CCc2ccncc2)C1` (stereo unspecified), for which the INHIBITION is reported as 29%.

For `CC(C)COC(=O)N1CCCN(C(=O)c2ccnc(N(C)C)c2)CC1`, the INHIBITION worked out at 33.4%.

Consider `CN1[C@H](Cn2cccn2)C[C@@H]2CN(Cc3cccs3)CC[C@@H]21`, for which the INHIBITION is reported as 28.3%.

`CC(C)NC(=O)N1C[C@@H](F)[C@@H](OCc2nc3ccccc3o2)C1`: the INHIBITION is 58.5%.

As to `COc1cccc(CN(C)c2ncc(C(N)=O)cc2Cl)c1`, the INHIBITION is 26.9%.

Consider `CC(C)Sc1ncccc1C(=O)NCc1cccc(N(C)C)c1`, for which the INHIBITION came to 19.6%.

As for `O=C(NCCCO)c1cnc(-c2ccccc2)nc1O`, the INHIBITION turned out to be 48.5%.

With `CN(C)c1ccc2c(c1)CN(C(=O)c1ccco1)C2c1cnco1` (stereo unspecified), the INHIBITION came to -0.554%.

On to `CC(C)CN(C)Cc1nc2c(cnn2C)c(=O)[nH]1`, for which the INHIBITION is -14.935%.

In the case of `CN(C)C(=O)c1cc2c(s1)CCN(C(=O)CCCN1CCCCC1)C2`, the INHIBITION is recorded as 71.5%.

In the case of `CC(C)C[C@@H](CO)n1cc(-c2cnc(-c3ccco3)nc2)nn1`, the INHIBITION is listed as -6.83%.

As to `CCCc1cc(N2CCCC2Cn2cc(C)cn2)n2ncnc2n1` (stereo unspecified), the INHIBITION turned out to be -60.9%.

With `CNS(=O)(=O)Cc1ccc(CNC(=O)Nc2cn[nH]c2)cc1`, the INHIBITION came out at 27.9%.

For `CS(=O)(=O)CCSc1cccc(C#N)c1`, the INHIBITION is recorded as 7.84%.

`COc1ncc(NCc2ccsc2)cc1C(N)=O`: the INHIBITION is 32.2%.

As to `N#Cc1ccc(S(=O)(=O)NC(=O)COc2ccc3c(c2)CCC3)cc1`, the INHIBITION is given as 29.25%.

With `COc1ccc(CN2CCn3c(C(=O)N(C)C)cnc3C2)cc1`, the INHIBITION was determined as 26.4%.

Regarding `CS(=O)(=O)Cc1nc(CNc2c(F)cc(F)cc2F)cs1`, the INHIBITION is 40.4%.

For the molecule `CN(C)C(=O)CN1C(=O)CCC12CCN(Cc1ccsc1)CC2`, the INHIBITION was determined as 17.4%.

For the molecule `O=C(NCC(O)c1ccccc1C(F)(F)F)c1cccnc1` (stereo unspecified), the INHIBITION is -2.97%.

`CN(Cc1cccc(C#N)c1)Cc1nc2c(cnn2C)c(=O)[nH]1`: the INHIBITION was determined as 44.3%.

Take `COCCN1C[C@@H](C)[C@@]2(COCCN(C(=O)c3cccs3)C2)C1`: the INHIBITION came to 20.1%.

As to `CO[C@H]1CCN(C(=O)c2ccc3oc(C)cc3c2)C[C@@]12CCCO2`, the INHIBITION is 45.6%.

On to `Cc1nnc(NCC2(c3ccccc3)CCC2)c(C#N)c1C`, for which the INHIBITION came out at 92.1%.

Take `Cc1nccn1-c1cccc(C2CCCN2S(=O)(=O)N(C)C)n1` (stereo unspecified): the INHIBITION was 53%.

Take `Cc1nc(CN2CCCC(CCc3ccccc3C(F)(F)F)C2)co1` (stereo unspecified): the INHIBITION is reported as 74.5%.

Turning to `Cc1noc(NCc2cn(C)nc2-c2ccncc2)n1`, the INHIBITION was 19.4%.

With `O=C(c1sccc1C1CC1)N1CCN(c2nccs2)CC1`, the INHIBITION is on record as 36.3%.

With `CN1CCO[C@@H]2CN(C(=O)NCc3ccccc3)CC[C@@H]2C1`, the INHIBITION is 16.8%.

As to `COC(=O)c1ccc(S(=O)(=O)N2CCCn3ncnc32)s1`, the INHIBITION is 3.84%.

For the molecule `Cn1cc(N2CC3(CCN(C(=O)c4cccn4C)CC3)OCC2=O)cn1`, the INHIBITION is 73%.

For `CC(C)OCc1ncn2c1CN(Cc1ccoc1)CCC2`, the INHIBITION was 59%.

On to `O=C(C1CCOC1)N1C[C@H]2CN(c3ccccc3)C(=O)[C@H]2C1` (stereo partly specified), for which the INHIBITION is 52.6%.

For `CCn1nc(C)c(CN(Cc2ccccn2)Cc2ccccc2Cl)c1C`, the INHIBITION stood at 50.8%.

In the case of `NC1CCCN(C(=O)c2csc(-c3ccc(C(F)(F)F)cc3)n2)CC1` (stereo unspecified), the INHIBITION is reported as 32.4%.

For `COCCC(=O)N1CCC2(COCc3cnc(-c4ccccc4)nc32)C1` (stereo unspecified), the INHIBITION is 16.5%.

For the molecule `COc1ccc(OC)c(CCNC(=O)CCC2CCCO2)c1` (stereo unspecified), the INHIBITION turned out to be 38.3%.

Take `COc1ccnc(N2C[C@H]3CC[C@@H](C2)N(CC2CCC2)C3=O)n1`: the INHIBITION is 32.1%.

For `O=C1CCCCN1CCCC(=O)N1CCC2(CC1)[C@H](O)C[C@@H]2O`, the INHIBITION is reported as 26.8%.

On to `Nc1nccnc1C(=O)NCCCNc1ccc(C(F)(F)F)cn1`, for which the INHIBITION is 25.55%.

Turning to `CC(C)Sc1ncccc1C(=O)NCc1ccc(CS(C)(=O)=O)cc1`, the INHIBITION is reported as 14.4%.

Consider `COCc1cncc2c1CCN(C(=O)c1cccc(C#N)c1)C2`, for which the INHIBITION turned out to be 14.9%.

`Cc1c(NC(=O)c2noc3c2CCCC3)cnn1C`: the INHIBITION is 10%.

Regarding `CCOc1ccc(NC(=O)N(C)Cc2cnn(C)c2)c(C)c1`, the INHIBITION came out at 11.9%.

On to `N#Cc1cccnc1NCc1ccc(S(=O)(=O)NCC2CCCO2)cc1` (stereo unspecified), for which the INHIBITION was found to be 55.6%.

In the case of `O=C(c1ccn(-c2ccccc2Cl)n1)N1CCCSCC1`, the INHIBITION is given as -15.3%.

Take `CCc1nccn1CCCNC(=O)c1cnn(-c2ccccc2OC)c1`: the INHIBITION worked out at -1.45%.

On to `CNS(=O)(=O)CC(=O)NCc1cc2c(s1)CCCCC2`, for which the INHIBITION was 28.9%.

Turning to `Cc1cc(NCCS(C)(=O)=O)nc2ccccc12`, the INHIBITION is reported as 8.05%.

In the case of `CC(=O)c1cc(CN2C[C@@H]3CC[C@H]2CN(Cc2c(C)noc2C)C3)cs1`, the INHIBITION is -33.5%.

Regarding `CS(=O)(=O)N1C[C@H]2CNC[C@@]2(C(=O)NCCCc2ccccc2)C1`, the INHIBITION stood at 73.5%.

For `CC(CNC(=O)N1CCN(CC(F)F)CC1)Cc1cccs1` (stereo unspecified), the INHIBITION is -13.2%.

In the case of `Cn1nccc1C(=O)NC(C)(C)c1noc(C(C)(C)C)n1`, the INHIBITION is 12.7%.

For `CC(C)c1cc(NCc2csc(N(C)C)n2)nc(N)n1`, the INHIBITION came to 87%.

On to `O=C(CC1COCCN1)N1CCC2(CCc3ccccc32)CC1` (stereo unspecified), for which the INHIBITION is listed as -60.2%.

For `CC(=O)N(Cc1ncc(C(C)C)o1)C1CCN(CCn2cncn2)C1` (stereo unspecified), the INHIBITION is -13.2335%.

For `OC(CN1CCN(CC2CCCCC2)CC1)c1ccccc1` (stereo unspecified), the INHIBITION amounted to 93.8%.

As for `Cc1cccc(O[C@H]2COCCN(Cc3sc(C)nc3C)C2)n1`, the INHIBITION was -60.9%.

In the case of `CCOCC1CN(C(=O)Cc2ccccn2)Cc2cn(C)nc21` (stereo unspecified), the INHIBITION amounted to 51.2%.

With `Cc1cc(C)c(CNC(=O)N2CCCC2c2ccc(F)cc2)c(=O)[nH]1` (stereo unspecified), the INHIBITION is given as 34.7%.
